# From PubChem BioAssay (EPA / NIEHS)
# Records with an inconclusive call do not appear. The source made the active and inactive calls. The calls were made as follows: active = hit-call score of the fitted dose curve at least 0.9, where 1 is the maximum; inconclusive = response in the unintended direction; inactive = score below 0.9.
# Assay: ACEA_ER_AUC_viability: ACEA Biosciences xCELLigence Real-Time Cell Analysis on Estrogen Receptor Agonism for Viability (AID 2283782);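 also: continuous compound exposure with impedance area under curve over 80 h; hit means loss of impedance signal meaning reduced cell growth or viability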
# In short: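 T-47D; phenol red-free RPMI1640 + 10% CS-FBS; 8 conc., 1:4 serial, max 100 uM final, ≤0.5% DMSO; n = 2; continuous exposure; impedance monitored to 80 h post-dose; AUC vs DMSO.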
Structure (SMILES),outcome,AC50
CCCCCCCCC,inactive,–
CC(C)(N)CO,inactive,–
CC(=O)C(=O)O,–,78 µM (active)
CCCCOCCOCCOCCOCCO,inactive,–
NCCNCCN,inactive,–
